Screen size: about 340,000 compounds; about 280 (0.082%) were called active.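 The calls were made as follows: active = percent activation above the mean of all tested compounds plus 3 SD (cut at about 19% in these data); inactive = the rest.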 Only a selection was taken, and actives are over-represented in it overall.

The target of the test is cAMP-dependent protein kinase type I-alpha regulatory subunit (Bos taurus) + cAMP-dependent protein kinase catalytic subunit beta (Mus musculus) (UniProt P00514+P68181). Nature of the test: activators of PKA-R1A holoenzyme, primary screen, biochemical, fluorescence polarization, Cy5-IP20, bovine R1A, mouse PKAc (AID 504707).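 Also: higher means more PKAc released from R1A so a rise in polarization.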 The note with it: PKA-R1A dissociation, at 11.4 µM, active compounds read high, scaled: DMSO 0%, 113 µM cGMP 100%. Background: Polarisation of emitted light reports the rotation of a fluorescent probe.
Consider `CN(Cc1c(F)cccc1Cl)C(=O)COC(=O)Cn1cnc2ccccc2c1=O`, for which the activation is 0.6% (inactive).
On to `Cc1cccc(S(=O)(=O)N(C)C[C@H]2OCc3cnnn3CCCC(=O)N([C@@H](C)CO)C[C@H]2C)c1`, for which the activation is 7.92% (inactive).
On to `CNC(=O)C[C@H]1C(=O)N(c2ccc(OC)cc2)C[C@@H]1Cc1ccccc1`, for which the activation is -2.17% (inactive).
For the compound `CCN(c1ccc(NC(=O)COC(=O)CCc2nc3ccccc3n2-c2ccccc2)cc1)C(C)C`, the activation was -8.81% (inactive).
Under `C[C@H](CO)N1C[C@H](C)[C@@H](CN(C)S(=O)(=O)c2ccc(Oc3ccccc3)cc2)OCc2cn(nn2)CCCC1=O` stands 1.58% (inactive).
With `C#Cc1cc(N2CCN(C(=O)c3ccoc3)CC2)n2nc(-c3cccc(Cl)c3)cc2n1` the figure was -0.28% (inactive).
As for `CC1=C(C(=O)N(C)C)CC(CC(=O)NCCc2ccccn2)C(=O)N1CCC1=CCCCC1` (stereo not drawn), the activation is 3.98% (inactive).
Consider `c1ccc2c(c1)nnn2-c1ccncc1`, for which the activation was -12.8% (inactive).
With `CCC(=O)N1CCc2cc(S(=O)(=O)CCC(=O)N3CCN(c4ccccc4F)CC3)ccc21`, the activation is 2.69% (inactive).
Turning to `CCOC(=O)C=Cc1ccc(C(=O)OCC)[nH]1`, the activation is 1.4% (inactive).
For the compound `Cc1ccc(-c2ccc(CN3C(C(C)C)C(=O)N(Cc4cn(CCC5OCCCO5)nn4)CCS3(=O)=O)cc2)cc1` (stereo not drawn), the activation is -3.03% (inactive).
`CCOc1ccc(C(=O)Nc2ccc(S(=O)(=O)Nc3cc(C)on3)cc2)cc1`: the activation is 3.9% (inactive).
With `CCOc1cc(C(=O)Nc2c(C)ccc3nsnc23)cc(OCC)c1OCC`, the activation was 19.5% (active).
Under `N#CCCC(C#N)(c1cccnc1)N1CCOCC1` (stereo not drawn) stands 9.19% (inactive).
As to `CCc1ccc(OC(C)C(=O)Nc2ccc(S(=O)(=O)Nc3cc(C)on3)cc2)cc1` (stereo not drawn), the activation is -6.6% (inactive).
Under `COc1ccc(NS(=O)(=O)c2ccc(NC(=O)c3ccc(N(C)S(C)(=O)=O)cc3)cc2)cc1` stands 9.45% (inactive); under `COCC(=O)N(C)C[C@H]1Oc2cc(Br)ccc2S(=O)(=O)N([C@H](C)CO)C[C@H]1C`, -4.65% (inactive).
Take `C[C@@H]1CN([C@H](C)CO)C(=O)CCCn2cc(nn2)CO[C@H]1CN(C)S(=O)(=O)c1ccc(Oc2ccccc2)nc1`: the activation was -8.71% (inactive).
Regarding `COc1ccc(S(=O)(=O)N2CCC(C(=O)NCCC(=O)NCCc3cccc(F)c3)CC2)cc1`, the activation is -4.12% (inactive).
As to `COC(=O)[C@H]1Cc2cnoc2C[C@]1(C)C(=O)O`, the activation was 4.79% (inactive).
Regarding `COc1ccc(NC(=O)N(C)C[C@@H]2OCc3cn(nn3)CCCC(=O)N([C@H](C)CO)C[C@H]2C)c(OC)c1`, the activation was 1.93% (inactive).
On to `COn1c(=O)c(=O)n(OC)c2ccccc21`, for which the activation was -14.3% (inactive).
Take `COc1ccccc1N1CC(C(=O)Nc2nnc(SCC(=O)NCC3CCCO3)s2)CC1=O` (stereo not drawn): the activation is 0.23% (inactive).
Under `O=C(CCCN1C(=O)C(c2ccccc2)Oc2cccnc21)Nc1ccccc1Br` (stereo not drawn) stands -1.04% (inactive); under `Cc1cccc(S(=O)(=O)N(C)C[C@@H]2OCc3cnnn3CCCC(=O)N([C@H](C)CO)C[C@@H]2C)c1`, 1.99% (inactive).
Turning to `Cc1ccc([C@H]2C[C@H](O)[C@@H](n3cc(COC(=O)c4ccccc4)nn3)CN2CC2CCCCC2)cc1`, the activation is -14.8% (inactive).
With `Cc1noc(C)c1S(=O)(=O)N(C)C[C@H]1OCCCC[C@@H](C)Oc2ccc(NC(=O)CCCN(C)C)cc2C(=O)N([C@H](C)CO)C[C@@H]1C`, the activation is -9.82% (inactive).
With `Cc1ccc(C(=O)OCC(=O)N2CC(C)CC(C)C2)cc1S(=O)(=O)N1CCCCC1` (stereo not drawn), the activation was 2.86% (inactive).
Under `Cn1c(CCN2CCN(c3ccccn3)CC2)nc2cc(NS(=O)(=O)c3ccc(F)cc3)ccc21` stands -5.08% (inactive); under `O=C(COc1ccc(S(=O)(=O)N2CCCC2)cc1[N+](=O)[O-])N1CCCCC1`, -0.2% (inactive).
With `CCN(C(=O)C1CCCN(c2nc(-c3ccc(OC)cc3)no2)C1)c1ccc(OC)cc1` (stereo not drawn), the activation is -6.29% (inactive).
For `Cc1ccnc(SC2CC(=O)N(c3ccccc3)C2=O)n1` (stereo not drawn), the activation was 8.38% (inactive).
Turning to `Cc1ccc([C@H]2N[C@]3(CCCN(Cc4ccccc4)C3=O)[C@H]3C(=O)N(Cc4ccccc4)C(=O)[C@@H]23)cc1`, the activation was 3.96% (inactive).
Regarding `O=C(NCCOc1ccccc1)c1ccccc1F`, the activation was -12.1% (inactive).
Turning to `C[C@H]1CN(c2ccc(Br)cc2)C(=O)[C@@H]1CC(=O)Nc1ccc(Br)cc1`, the activation is -2.37% (inactive).
As for `COc1ccccc1N1CC(C(=O)Nc2nnc(SCC(=O)NC(C)C)s2)CC1=O` (stereo not drawn), the activation was 24.3% (active).
Under `Cc1ccn(CC(=O)NC2CCCN(Cc3ccccc3F)C2)n1` (stereo not drawn) stands 3.67% (inactive); under `COc1ccc(NC(=O)C[C@H]2C(=O)N(CCc3ccccc3)C[C@@H]2C)cc1`, -0.95% (inactive).
`COc1ccc(CN2CC(C(=O)NC3CCCCC3)CC2=O)cc1` (stereo not drawn): the activation was 6.81% (inactive).
`COCCCN1C(=O)C(CC(=O)NCc2cccs2)CC(C(=O)N2CCOCC2)=C1C` (stereo not drawn): the activation is -6.5% (inactive).
Consider `CCOC(=O)c1cnc(SC)nc1Sc1ccc(Cl)cc1Cl`, for which the activation is -0.11% (inactive).
In the case of `COc1ccc(NC(=O)COC(=O)C2COc3ccccc3O2)cc1` (stereo not drawn), the activation was 11.1% (inactive).
As for `Cc1ccc(S(=O)(=O)N(CCc2ccccc2)c2ccc3c(c2)C2CC3CCN2C(=O)OCc2ccccc2)cc1` (stereo not drawn), the activation was -0.4% (inactive).

The record behind these values is PubChem BioAssay AID504707 (The Scripps Research Institute Molecular Screening Center, 2011).
